Source: PubChem BioAssay (NCATS)
Records with an inconclusive call do not appear. Where a call stands in place of a potency, no number is given. A number with no mark means an inactive call. Activity calls are given as the source filed them. The call rests on the fitted dose curve; in most records, active means well fitted cell-killing curve with a large enough effect; inconclusive means small, poorly fitted or top-dose-only effect, or effect the other way; inactive means flat fitted curve, though single readings scatter.

Key:
Experiment in all cases: Primary qHTS to identify gynecologic anti-cancer compounds using libraries of approved drugs and bioactive compounds (AID 1345084); further: nearly all actives have a fitted effect of over 55% in size
[1] = test system: C33A; conditions: Gynecologic cancer cell panel viability, ATPlite luminescence, 48 h; series mostly up to 57.5 µM
How it was run: (§1)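 Cells, 1,000 per well, plated 16 h, then exposed 48 h at 37 C to compounds. Viability by ATPlite luminescence after 15 min at room temperature.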

[2] = test system: CAOV3; conditions: Gynecologic cancer cell panel viability, ATPlite luminescence, 48 h; series mostly up to 57.5 µM
How it was run: as §1

[3] = test system: CASKI; conditions: Gynecologic cancer cell panel viability, ATPlite luminescence, 48 h; series mostly up to 57.5 µM
How it was run: as §1

[4] = test system: Es-2; conditions: Gynecologic cancer cell panel viability, ATPlite luminescence, 48 h; series mostly up to 57.5 µM
How it was run: as §1

[5] = test system: HeLa; conditions: Gynecologic cancer cell panel viability, ATPlite luminescence, 48 h; series mostly up to 57.5 µM
How it was run: as §1

[6] = test system: Hek293T; conditions: Gynecologic cancer cell panel viability, ATPlite luminescence, 48 h, control line for the selectivity index; series mostly up to 57.5 µM
How it was run: as §1
Potency means the concentration at half of the fitted maximal effect.

SMILES | Potency [1] | Potency [2] | Potency [3] | Potency [4] | Potency [5] | Potency [6] | activity change, negative = cytotoxicity [1] | activity change, negative = cytotoxicity [2] | activity change, negative = cytotoxicity [3] | activity change, negative = cytotoxicity [4] | activity change, negative = cytotoxicity [5] | activity change, negative = cytotoxicity [6]
Nc1nc(-n2cc(C(=O)O)c(=O)c3cc(F)c(N4CC(O)C4)c(Cl)c32)c(F)cc1F | inactive | inactive | inactive | inactive | inactive | inactive | – | – | – | – | – | –
CC(O)CO[C@@H]1O[C@H](CO)[C@@H](O)[C@H](O)[C@H]1O (stereo not given in full) | inactive | inactive | inactive | inactive | inactive | inactive | – | – | – | – | – | –
CC1OC2OC(=O)C3(C)CC4=C(CO)C5=C(CC(=O)C4(C)C(C1=O)C23)C(C)(C)OC(=O)C5 (stereo not given) | inactive | inactive | inactive | inactive | inactive | inactive | – | – | – | – | – | –
CC(C)=CCC[C@](C)(O[C@@H]1O[C@H](CO)[C@@H](O)[C@H](O)[C@H]1O)[C@H]1CC[C@]2(C)[C@@H]1[C@H](O)CC1[C@@]3(C)CC[C@H](O)C(C)(C)C3[C@@H](O[C@@H]3O[C@H](CO)[C@@H](O)[C@H](O)[C@H]3O[C@@H]3OC[C@@H](O)[C@H](O)[C@H]3O)C[C@]12C (stereo not given in full) | – | – | – | – | – | – | -5.13% [at 11.6 µM] | 0.415% [at 11.6 µM] | -3.01% [at 11.6 µM] | 3.44% [at 11.6 µM] | 9.51% [at 11.6 µM] | -2.61% [at 11.6 µM]
Nc1ccccc1N | 10 µM (active) | 5.62 µM (active) | 7.94 µM (active) | 11.2 µM (active) | 12.6 µM (active) | 7.94 µM (active) | – | – | – | – | – | –
C[C@@H]1O[C@@H](O[C@H]2[C@H](O)[C@@H](O[C@@H]3O[C@H](CO)[C@@H](O)[C@H](O[C@@H]4O[C@H](CO)[C@@H](O)[C@H](O)[C@H]4O)[C@H]3O)[C@H](O[C@H]3CC[C@@]4(C)C(=CC[C@@H]5C4CC[C@@]4(C)C5C[C@@H]5OC6(CC[C@@](C)(CO[C@@H]7O[C@H](CO)[C@@H](O)[C@H](O)[C@H]7O)O6)[C@@H](C)[C@@H]54)C3)O[C@@H]2CO)[C@H](O)[C@H](O)[C@H]1O (stereo not given in full) | – | – | – | – | – | – | 0.269% [at 6.55 µM] | -0.0617% [at 6.55 µM] | -1.1% [at 6.55 µM] | -0.893% [at 6.55 µM] | -3.62% [at 6.55 µM] | 9.02% [at 6.55 µM]
C[C@H](Nc1ncnc2nc[nH]c12)c1cc2ccc(F)cc2nc1-c1ccccn1 | inactive | inactive | inactive | inactive | inactive | inactive | – | – | – | – | – | –
CC(C)C1=CC2C(CC[C@]2(C)O)[C@](C)(O)CC1 (stereo not given in full) | inactive | inactive | inactive | inactive | inactive | inactive | – | – | – | – | – | –
CC(C)(O)c1ccc2c(c1)C(O)C[C@H]1[C@](C)(C(=O)O)CCC[C@]21C (stereo not given in full) | inactive | inactive | inactive | inactive | inactive | inactive | – | – | – | – | – | –
COc1cc(Nc2nc3c(s2)CCCC3c2ccc(F)cc2)ccc1-n1cnc(C)c1 (stereo not given) | inactive | inactive | inactive | inactive | inactive | inactive | – | – | – | – | – | –
CC(C)c1cc(C(=O)N2CC[C@@H](NC(=O)C3CC3)C2)n[nH]1 | inactive | inactive | inactive | inactive | inactive | inactive | – | – | – | – | – | –
CO[C@H]1O[C@@H]2O[C@]3(C)CC[C@H]4[C@H](C)CC[C@@H]([C@H]1C)[C@@]24OO3 | inactive | inactive | inactive | inactive | inactive | inactive | – | – | – | – | – | –
Cc1cc(N2CCN([C@@H]3CN[C@H](C(=O)N4CCSC4)C3)CC2)n(-c2ccccc2)n1 | inactive | inactive | inactive | inactive | inactive | inactive | – | – | – | – | – | –
NC(=O)[C@H](O[C@@H]1O[C@H](CO)[C@@H](O)[C@H](O)[C@H]1O)c1ccccc1 | inactive | inactive | inactive | inactive | inactive | inactive | – | – | – | – | – | –
Cc1[nH]c2ccccc2c1C1=C(NCCc2ccc(F)cc2)C(=O)N(C)C1=O | inactive | inactive | inactive | inactive | inactive | inactive | – | – | – | – | – | –
CCCC1(c2ccccc2)NC(=O)N(CC(=O)N(C)Cc2c(F)cccc2Cl)C1=O (stereo not given) | inactive | inactive | inactive | inactive | inactive | inactive | – | – | – | – | – | –
Cc1ccc(NC(=O)C(=O)NC2CC(C)(C)NC(C)(C)C2)cc1 | inactive | inactive | inactive | inactive | inactive | inactive | – | – | – | – | – | –
COC(=O)CCc1cc2ccoc2c(OC)c1O[C@@H]1O[C@H](CO)[C@@H](O)[C@H](O)[C@H]1O | inactive | inactive | inactive | inactive | inactive | inactive | – | – | – | – | – | –
CN=C(N)NCCCCC/C=C(/C)CC(C)C1OC(=O)C(C)C(O)/C=C/C(C)C(O)CC(O)C(C)C(O)CCC(C)C(O)CC2(O)OC(CC(OC(=O)CC(=O)O)CC(O)CC(O)C(C)C(O)/C(C)=C/CCC1C)CC(O)C2O (stereo not given) | – | – | – | – | – | – | 11.4% [at 11.6 µM] | 12.9% [at 11.6 µM] | 9.88% [at 11.6 µM] | 0.226% [at 11.6 µM] | 3.51% [at 11.6 µM] | 10.1% [at 11.6 µM]
C=C1C(=O)OC2CC3(C)C(CC12)C(C)=CC(O)C3OC(C)=O (stereo not given) | inactive | inactive | inactive | inactive | inactive | inactive | – | – | – | – | – | –
